A selection: hits, their analogues and other compounds. The true share with any hit is near 6%.
D1 antagonist = human D1 dopamine receptor antagonism. P21728. HEK293 TREx D1 cells, calcium flux, dopamine EC80; active compounds read low. activity change, negative = inhibition, % at 10 µM. 360,000 tested, 3.2% active. AID 504652; in the data active = activity change below about -30%; note: % is set by controls: 0 for no effect and ±100 for the full control effect
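Inducible Hek293 Trex D1 cells (tetracycline, overnight, 30 C). Calcium dye 30–90 min RT. Antagonist mode: EC80 dopamine added after 180 s compound read.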
D1 potentiator = potentiators of human D1 dopamine receptor | P21728 | HEK293 TREx D1 cells, calcium flux, dopamine EC20 potentiation | potentiation, % at 10 µM | 360,000 tested, 0.036% active; in the data active = potentiation above about 30%; note: 0% is about no effect
D1 agonist = human D1 receptor agonism; P21728; HEK293 T-REx D1 cells, calcium flux, agonist mode; activation, % at 2 µM; 360,000 tested, 1% active; in the data active = activation above about 30%; note: 0% is about no effect
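Agonism was scored from calcium flux recorded over 180 s (1 read/s) after pintool compound addition, following a 10-cycle baseline. Cells were inducible force-coupled HEK293 TREx D1, plated overnight at 30 C and loaded with no-wash calcium dye.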
DRD3 antagonist = blocks the human D3 dopamine receptor. P35462. D3R cells, DiscoveRx beta-arrestin luminescence, antagonist mode; active compounds read low. max response, negative = inhibition, %. 360,000 tested, 2.5% active; in the data active = max response below about -50%; inconclusive = no clear call, values can overlap the other calls; note: % is set by controls: 0 for no effect and ±100 for the full control effect
Target sequence (P35462 whole entry, looked up): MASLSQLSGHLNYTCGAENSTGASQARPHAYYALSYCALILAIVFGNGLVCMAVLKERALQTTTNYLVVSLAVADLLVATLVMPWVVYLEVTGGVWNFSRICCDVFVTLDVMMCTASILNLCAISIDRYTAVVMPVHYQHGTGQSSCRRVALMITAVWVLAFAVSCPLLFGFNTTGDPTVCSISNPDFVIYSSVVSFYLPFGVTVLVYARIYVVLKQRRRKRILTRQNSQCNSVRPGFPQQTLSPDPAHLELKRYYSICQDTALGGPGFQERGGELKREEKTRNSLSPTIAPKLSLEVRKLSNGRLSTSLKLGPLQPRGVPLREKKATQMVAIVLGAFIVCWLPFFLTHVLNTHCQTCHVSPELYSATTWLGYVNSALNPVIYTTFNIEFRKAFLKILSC
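Cells plated overnight at 1500 cells/well, then exposed to library compounds with dopamine controls for 90 minutes at 37 degrees C. DiscoveRx reagent added for 30–60 minutes at room temperature; luminescence read, quantitative HTS format.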
D3 ag = activates the human D3 dopamine receptor; D3R DiscoveRx beta-arrestin cells, luminescence, 90 min; P35462; max activation, %; 410,000 tested, 0.58% active; in the data active = max activation above about 30%; note: 0% is about no effect
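Agonist mode: compounds and dopamine controls were applied to plated cells for 90 min at 37 degrees C after an overnight attachment at 1500 cells/well. Luminescent read-out followed 30 - 60 minutes at room temperature with DiscoveRx detection reagent.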
Numbers without * were called inactive; ? = inconclusive; . = not tested or not shown.

SMILES | D1 antagonist | D1 potentiator | D1 agonist | DRD3 antagonist | D3 ag
COC(=O)c1ccc(NC(=O)NCCn2nnc3cc(S(=O)(=O)N(C)C)ccc32)cc1 | 12 | 0 | 1 | . | 6
Cc1c(-c2cccc(NC(=O)Nc3ccc(Cl)cc3)c2)nc2ncccn12 | -18 | -5 | 3 | . | -7
C=CCSc1nnc(CC(OC)OC)n1-c1ccccc1 | -37* | 0 | 8 | 8 | 1
Cc1nc2sc(C(N)=O)c(N)c2c2c1CCCC2 | -30* | -3 | 4 | 9 | 3
Cc1ccc2nc(Nc3nc(=O)c4ccccc4n3C)nc(C)c2c1 | -23 | -5 | 158* | . | .
CC1(NC(=O)c2cccc(S(=O)(=O)N3CCCc4ccccc43)c2)CCS(=O)(=O)C1 (configuration not stated) | -83* | 3 | 1 | 22 | -5
O=C(Nc1ccc(N2CCN(C(=O)c3ccco3)CC2)cc1)c1ccc([N+](=O)[O-])cc1Cl | -6 | -1 | 13 | 2 | 12
CO[C@H]1C=CO[C@@]2(C)Oc3c(C)c(O)c4c(O)c(c5c(c4c3C2=O)=NC2(CCN(CC(C)C)CC2)N=5)NC(=O)/C(C)=C\C=C/[C@H](C)[C@H](O)[C@@H](C)[C@@H](O)[C@@H](C)[C@H](OC(C)=O)[C@@H]1C | . | . | . | . | 8
Cc1oc(-c2cc(F)ccc2F)nc1CN1CCCN(C(=O)c2ccco2)CC1 | 0 | 6 | 0 | -81* | -16
COc1ccc(NC(=O)C2CCCN(C(=O)c3cnn(-c4ccccc4)c3-n3cccc3)C2)cc1 (configuration not stated) | 9 | -1 | -2 | . | 4
C=C1C(=O)c2sccc2C(c2ccc(OC)c(OC)c2)C1COC(C)=O (configuration not stated) | . | . | . | -116* | -32
COc1ccccc1C(=O)Nc1ccc2nc(N3CCC(C)CC3)cc(C)c2c1 | 4 | 0 | 2 | . | 12
N#Cc1c(-c2cccnc2)c2c([nH]c1=O)-c1ccccc1OC2 | -31* | 3 | 1 | 16 | 5
O=C(CCNC(=O)c1ccc(Cl)cc1)Nc1ccc(F)cc1F | -47* | 2 | 2 | 8 | 0
COc1cccc(Cn2c(=O)n(Cc3ccccc3)c(=O)c3c2c2cc(OC)ccc2n3C)c1 | 9 | 0 | -1 | . | 7
COc1ccc(CNC(=O)CSCc2cccc(Cl)c2)cc1 | 6 | -1 | 0 | -23 | -1
CC(Oc1ccc(Br)cc1)C(=O)NC1CCN(Cc2ccccc2)CC1 (configuration not stated) | -7 | -10 | 12 | -75* | -32
COCCCNC(=S)Nc1ccc(C)cc1[N+](=O)[O-] | 1 | 4 | 0 | -5 | -3
Cc1[nH]c2ccccc2c1/C=N/NC(=O)CCC(=O)Nc1ccccc1 | -48* | -4 | 1 | -20 | -10
COc1ccc(-c2cc(C(F)(F)F)c3c(N)c(C(=O)NCCSC)sc3n2)cc1 | 3 | 5 | 31* | 29 | 7
COc1ccc(/C=C(\NC(=O)c2ccccc2)C(=O)N2CCCCC2)cc1OC | -3 | -5 | 7 | 16 | 3
COc1ccccc1/C=C/C(=O)OCC(=O)Nc1ccccc1Sc1ccccc1 | -16 | 1 | 50* | 8 | -1
N#Cc1c(Cl)cccc1Oc1ccc([S+](=O)([O-])N2CCN([S+](=O)([O-])c3c(F)cccc3F)CC2)cc1 | -16 | -5 | 1 | . | .
CCC(c1nnnn1Cc1cccs1)N1CCN(C2CCCC2)CC1 (configuration not stated) | -7 | -1 | 0 | -63* | 3
CCC(=O)OCOc1ccc(/C=C2/CCC(CN(C)C)C2=O)cc1 (configuration not stated) | . | . | . | -87* | -10
SMILES | D1 antagonist | D1 potentiator | D1 agonist | DRD3 antagonist | D3 ag
CCCCC(=O)NC(c1cccc([N+](=O)[O-])c1)c1c(OC(C)=O)ccc2ccccc12 (configuration not stated) | 0 | -10 | 6 | -9 | 2
CCOC(=O)c1cccc(NC(=O)Cn2c(=O)c3cccn3c3ccccc32)c1 | -1 | -3 | 20 | . | -6
Cc1nn(-c2ccc(N3CCOCC3)nn2)c(C)c1CCC(=O)Nc1ccc(F)cc1F | -17 | 1 | 8 | . | 75*
COc1ccc(NS(=O)(=O)c2ccc(-c3cnc(C4CC4)o3)cc2)cc1OC | -31* | -7 | 17 | -2 | -1
CCCOc1ccccc1N/C(=N/c1nc(C)cc(C)n1)NC(=O)Nc1ccc(Cl)cc1 | -50* | -12 | 3 | 4 | -1
O=C(CSc1ncnc2c1cnn2-c1ccccc1)NC1CCCC1 | -91* | -4 | 9 | 7 | 13
O=C(NCCc1nc2ccccc2n1Cc1c(F)cccc1Cl)c1ccco1 | -24 | -4 | 19 | . | -5
CCCNS(=O)(=O)c1cc(-c2nnc3c4ccccc4c(C)nn23)ccc1OC | -17 | -5 | 5 | . | 4
O=C(c1cccc2ccccc12)N1CCC(N2CCN(c3ccccc3)CC2)CC1 | 6 | -2 | 0 | -58* | 75*
COc1cccc(NC(=O)c2nnn(Cc3ccc(OC)c(Br)c3)c2N)c1 | -73* | -2 | 5 | . | 2
COc1cc(/C=C/C(=O)NC(=O)c2ccccc2O)ccc1O | 3 | -11 | -1 | -4 | -6
COc1cc(CNCc2cccnc2)ccc1OCc1ccccc1 | 4 | -2 | 14 | 2 | -9
Cc1cc(O)c(-c2ccno2)cc1Cl | -6 | -1 | 6 | 1 | 1
CC1(C)CC(=O)C(C=Nc2cc(C(=O)c3ccccc3)ccc2N)=C(O)C1 | -45* | -14 | 13 | -125* | -27
CCCCCCCCNCCS(=O)(=O)NC1CCCCC1 | . | . | . | -91* | -37
COc1c(-c2ccc(O)cc2)oc2cc(O)cc(O)c2c1=O | -3 | -7 | 0 | ? | -5
Cc1cc(C)c2c(-n3cccc3)c(C(=O)NCCCN3CCCCC3)sc2n1 | -6 | -1 | 0 | . | -35
O=C1S/C(=C/c2ccc(N3CCOCC3)o2)C(=O)N1Cc1c(F)cccc1Cl | . | 0 | 129* | ? | 3
CCOC(=O)N1CCN(S(=O)(=O)c2ccc(C(=O)N(CCCN(C)C)c3nc4ccc(OC)cc4s3)cc2)CC1 | 31 | -1 | 8 | -18 | -8
CCOc1ccccc1C(=O)NCc1ccc2c(c1)CCN2C(=O)c1ccccc1 | -38* | -4 | 5 | . | -8
O=C1C(c2ccc(F)cc2)N(Cc2ccccc2Cl)C(=O)CN1C1CCCCC1 (configuration not stated) | -42* | -1 | -2 | . | -5
Cc1ccc(N=C2C(=S)N(c3ccc(C)cc3)C(=N)N2/N=C/c2ccc(Cl)cc2)cc1 | -23 | -11 | -1 | -51* | 0
CNC(=S)N1CCC(Cc2ccccc2)CC1 | 1 | 1 | 0 | -9 | 1
